The whole screen tested about 69,000 compounds, of which about 8,600 (12%) showed an effect of 50% or more. Only a selection was taken, and strong results are over-represented in it overall.

The subject of this assay is Plasmodium berghei. Put plainly: Screen against P. berghei liver stage (PbLuc), transformed with Luciferase, at 10uM. Type of assay: functional, HepG2. As to conditions: tested at 10 uM.
Regarding `O=C(Nc1nc[nH]n1)c1cc(-c2ccc(F)cc2)n[nH]1`, the INHIBITION was 16%.
Then `COc1cc(N2C[C@@H]3COC[C@]3(COCc3ccccn3)C2)ncn1`, with 68.4%.
For `CCc1noc(C(C)N2CCN(c3ccc(C#N)cc3F)CC2)n1` (stereo not drawn), the INHIBITION came out at -17.4%.
With `CCc1ncc(C(=O)N(C)C2Cc3ccccc3C2)cn1` the figure was -98.6%.
On to `COc1ccc(C(CNC(=O)Nc2cc(C)nn2C)N(C)C)cc1` (stereo not drawn), for which the INHIBITION came out at 9.383%.
Consider `CCN(CC)c1ccc(CNC(=O)N2CCC(C#N)CC2)cc1`, for which the INHIBITION turned out to be 2.91%.
For `O=C(Cc1ccc(O)cc1)N1CCCC(O)(CN2CCOCC2)CC1` (stereo not drawn), the INHIBITION was 30.4%.
Take `O=C(Cc1cccs1)N1CCn2cc(Cn3cccn3)nc2C1`: the INHIBITION was -2.72%.
Take `O=C(NCc1nnc2n1CCC2)c1cn(-c2ccccc2Br)nn1`: the INHIBITION came out at 50.4%.
With `Cc1cc(C2CCCN2Cc2cccc(C(=O)Nc3nccs3)c2)no1` (stereo not drawn), the INHIBITION is -30.7%.
Regarding `CC(CC#N)N(C)Cc1ccccc1Cl` (stereo not drawn), the INHIBITION is on record as 38.5%.
On to `COc1cccc(CN2CCC3(CCN(C(=O)[C@H]4CCCO4)CC3)C2)c1`, for which the INHIBITION is listed as 43.2%.
Consider `N#Cc1ccc(OC2CCN(C(=O)Cc3cccs3)CC2)nc1`, for which the INHIBITION is recorded as 65.7%.
Turning to `CC(C)n1nc2c(cc1=O)CN(c1nc3ccccc3s1)CC2`, the INHIBITION stood at 35%.
For `CCN1CCN(C(=O)c2ccc(=O)n(C)c2)c2ccccc21`, the INHIBITION came to 44.1%.
With `Cn1nc(CN2CCCCC2)c2c1CN(C(=O)c1cccc(Cl)c1)C2`, the INHIBITION was -41.8%.
With `COc1ccc(F)c(CN2CCCC3(CCN(C4CCOCC4)C3)C2)c1` (stereo not drawn), the INHIBITION worked out at 77.8%.
Consider `CC(C)S(=O)(=O)N1C[C@@H](c2ccccc2)[C@H]2[C@H]1CCCCCN2C`, for which the INHIBITION is listed as 16.5%.
As for `Nc1nc2c(c(NC(Cn3cccn3)c3ccccc3)n1)CCNCC2` (stereo not drawn), the INHIBITION is given as 75.5%.
With `CC(C)(C)c1n[nH]c(C2CN(C(=O)CCCn3cccn3)CCO2)n1` (stereo not drawn), the INHIBITION is reported as 17%.
With `CCSCCC(C)N(C)C(=O)c1cc(C)on1` (stereo not drawn) the figure was -93.6%; with `Cc1ccc(NC2CCN(C(=O)Cc3c(C)nn(C)c3C)CC2)nn1`, -3.547%.
Consider `O=C(CCc1ccc(Cl)s1)NCc1nnc2n1CCCCC2`, for which the INHIBITION is 5.9%.
With `COC(=O)Cn1c(=O)[nH]c2cn(-c3ccccc3)c(=O)n21`, the INHIBITION was -4.56%.
As to `O=C1COC2(CCN(C(=O)c3ccoc3)CC2)CN1Cc1cccnc1`, the INHIBITION is 0.112%.
Then `Nc1ncccc1C(=O)NCc1cccc(Br)c1`, with 68.9%; and `CCc1nnc2n1CCN(CC(=O)N1CCc3ccccc3C1)C2`, with 59.7%.
Regarding `O=C1CN(C(=O)C2CCCCC2)CC(O)CN1Cc1ccc(Cl)cc1` (stereo not drawn), the INHIBITION is -0.473%.
For the compound `COC(=O)C(CO)NC(=O)c1cn(Cc2ccccc2F)nn1` (stereo not drawn), the INHIBITION was -4.4%.
Regarding `CC(NC(=O)NCCOc1ccc(F)c(F)c1)c1nncn1C` (stereo not drawn), the INHIBITION worked out at 0.0932%.
As to `Cc1nc(C)c(C(C)NCc2c(C)nn(CC(C)C)c2N(C)C)s1` (stereo not drawn), the INHIBITION is listed as 50%.
As to `COCCCN1C(=O)CC[C@H]2CN(Cc3ccc4nonc4c3)CC[C@H]21`, the INHIBITION is on record as 53.4%.
With `Cc1nc(CO[C@H]2CN(C(=O)c3cccn3C)[C@@H]3COC[C@H]23)cs1` the figure was 38.5%; with `Cc1ccc(-c2nc(CN3CCn4c(nnc4C4CC4)C3)co2)c(C)c1`, 54.4%.
With `CCc1nc(N)sc1C(=O)N1CCCC(COc2cccc(C)c2)C1` (stereo not drawn) the figure was -24.8%.
Turning to `CCc1n[nH]c(C2CN(C(=O)c3nc(C)n4ccccc34)CCO2)n1` (stereo not drawn), the INHIBITION stood at 17.8%.
Turning to `Fc1ccc(-c2cnc(C3CCNCC3)cn2)cc1`, the INHIBITION is 37.85%.
With `CCn1c(CC2CCN(S(=O)(=O)N3CCCCC3)CC2)nn(C)c1=O` the figure was 0.546%; with `COc1cccc(C(=O)N2CCc3ncnc(C)c3CC2)c1`, -34.9%; with `COc1cccc(NC(=O)NCC(O)c2ccc(F)cc2F)c1` (stereo not drawn), -3.7%.
As to `CNc1ncc(-c2ccnn2C2CCN(C(C)=O)CC2)cn1`, the INHIBITION is on record as 42.6%.
For `O=C(c1cccc(NCc2cccc(F)c2)c1)N1CCC(O)CC1`, the INHIBITION amounted to -39.4%.
For `CCc1nnc2n1CCN(C(=O)CCc1ccc(C)c(Cl)c1)C2`, the INHIBITION came to -27%.
`CN1C(=O)[C@@H]2CC[C@H]1CN(c1ncnc3ccsc13)C2`: the INHIBITION is given as -15.1%.
Regarding `Cc1cc(C(=O)N2CCCC(c3cc(=O)nc4n3CCC4)C2)on1` (stereo not drawn), the INHIBITION came out at 20.6%.
Turning to `Cc1nn(C)c(C)c1NC(=O)CN1CCN(c2nccs2)C(C)C1` (stereo not drawn), the INHIBITION is recorded as 21.6%.
With `CC(=O)N1CCN(C(=O)c2csc(-c3ccc(C)cc3C)n2)CC1` the figure was 17%.
Consider `Cc1ccc(C(CNCc2c[nH]nc2C)N(C)C)cc1` (stereo not drawn), for which the INHIBITION is listed as -4.33%.
In the case of `O=C(NCC1CC1)C1=NOC2(CCN(S(=O)(=O)Cc3ccccc3)C2)C1` (stereo not drawn), the INHIBITION was 22.5%.
In the case of `CC(C)c1nc(CN(C)C(=O)[C@H](N)Cc2ccc(Cl)cc2)cs1`, the INHIBITION was determined as 17.2%.
For the compound `O=C(CCn1cc(Cl)cn1)N1CCC2(CC1)[C@H](O)C[C@@H]2OCCO`, the INHIBITION amounted to 75.7%.
For `Cc1cc(C(=O)CN2CCN(c3ncccn3)CC2)c(C)n1C(C)C`, the INHIBITION was determined as 26.4%.
With `COCCN(C)C(=O)c1ccccc1-n1cc(CN(C)C)cn1` the figure was -29.8%.

The record behind these values is ChEMBL document CHEMBL4513216, “Probing the Open Global Health Chemical Diversity Library for Multistage-Active Starting Points for Next-Generation Antimalarials” (ACS Infect Dis, 2020).
